Data on eight compounds can be found in PubChem BioAssay (NCI).

Each structure is given as a SMILES string. About 83,000 compounds went through this panel and 20% of them were active in at least one assay; those are over-represented in the sample as a whole.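 Method: cells in 96-well plates; compound added at one concentration; 48 h incubation; percent growth measured; values under 10 scored active.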 Unmarked numbers belong to inactive results. Active and inactive are the calls of the source.

Common to all, as to assay: NCI-60 one-dose screen, 48 h (100 = growth as untreated, 0 = no growth, -100 = all killed)
What all share (settings): 10 µM unless noted

Test [1] deals with HCT-15 colon.
Test [2] concerns HT29 colon.
Test [3] deals with SNB-75 CNS.
Test [4] relates to SNB-19 CNS.
In test [5] the test system is U251 CNS.
Test [6] relates to PC-3 prostate.
In test [7] the test system is SK-MEL-5 melanoma.
Test [8] relates to UACC-62 melanoma.
Test [9] relates to LOX IMVI melanoma.
Test [10] deals with SK-MEL-28 melanoma.
Test [11] concerns SK-MEL-2 melanoma.
For test [12], the system named is EKVX NSCLC.
In test [13] the test system is SN12C renal.
In test [14] the test system is UO-31 renal.
In test [15] the test system is TK-10 renal.
Test [16] deals with ACHN renal.
The subject of test [17] is CAKI-1 renal.
For test [18], the system named is A498 renal.
The subject of test [19] is CCRF-CEM leukemia.
Test [20] deals with MOLT-4 leukemia.

For the compound `CCN(CC)CCCCNc1ccc(NCCCCN(CC)CC)c2c1C(=O)c1ccccc1C2=O`, the growth in test [1] is 76.2%; in test [2] it was -54.8% (active); in test [3], 142%; in test [4], 106%; in [5] it was 85.5%; in test [6] it was 94.1%. Besides, the growth in [7] was 106%; in test [8], 111%; in [9] it was -56.6% (active); in test [10], 116%; in [11] it was 105%; in [12], 100%. Moreover, the growth in [13] was 84.1%; in test [14] it was 62.3%; in test [15], 57.8%; in test [16], 88.4%; in test [17], 81.5%; in [18], 110%. The growth is 78.6% in test [19] and 62.9% in test [20].
Turning to `Oc1ccc2c(=S)cc(-c3ccc(Br)cc3)oc2c1O`, the growth in [1] was 8.03% (active); in test [2], 63.9%; in test [3] it was 71.4%; in [4] it was 6.8% (active); in [5] it was -7.83% (active); in [6] it was -2.05% (active). In addition, the growth in [7] is 10.9%; in test [8], 8.09% (active); in test [9], 1.22% (active); in test [10], 51.4%; in [11], 63.8%; in test [12], 87.9%. Further, the growth in [13] is -4.08% (active); in test [14], 17.4%; in [15], 103%; in test [16], 13.9%; in test [17], 65.8%; in [18], 53.9%. In addition, the growth in test [19] was 5.37% (active); in test [20] it was 7.88% (active).
For the compound `O=C(O)c1ccc(=O)[nH]n1`, the growth is 101% in [1]; 123% in test [2]; 98.4% in test [3]; 102% in test [4]; 109% in test [5]; 103% in [6]. Moreover, the growth was 110% in test [7]; 98.2% in test [8]; 96.2% in test [9]; 109% in test [10]; 116% in test [11]; 116% in test [12]. Besides, the growth was 94.3% in test [13]; 88.3% in [14]; 117% in [15]; 98.8% in [16]; 109% in [17]; 105% in [18]. For the same compound, the growth in test [19] was 112%; in [20] it was 89%.
Regarding `CC(=O)C1=C(O)C=C2Oc3c(C(=O)/C=C/c4c(Cl)cccc4Cl)c(O)c(C)c(O)c3[C@]2(C)C1=O`, the growth in test [1] was -50.4% (active); in test [2], -18.5% (active); in test [3], -22.3% (active); in test [4] it was -23.7% (active); in test [5], -33% (active); in test [6] it was -3.69% (active). Moreover, the growth in [7] is -86.3% (active); in test [8], -69.7% (active); in test [9] it was -51.9% (active); in test [10] it was -60.1% (active); in test [11], -49.1% (active); in test [12], -0.577% (active). For the same compound, the growth was -30.9% (active) in [13]; -28.6% (active) in test [14]; -30.8% (active) in test [15]; -15.3% (active) in [16]; 6.78% (active) in [17]; -72.4% (active) in test [18]. Moreover, the figures for the growth in test [19] and in [20] were -25.3% (active) and -33% (active), respectively.
As to `CCCC(=O)Oc1ccc(/C(=C(/CC)Cc2ccccc2)c2ccc(OCCN3CCCC3)cc2)cc1`, the growth in test [1] is 41.8%; in [2] it was 16.5%; in [3], 62.5%; in test [4] it was 94.2%; in test [5], 49%; in test [6], 70%. Also, the growth was 66.2% in test [7]; 23.7% in test [8]; 25.2% in [9]; -19.8% (active) in [10]; 103% in [11]; 81.4% in [12]. Also, the growth was 99.4% in test [13]; 66.5% in test [14]; 87.8% in test [15]; 87.3% in [16]; 85.2% in test [17]; 71.9% in test [18]. Moreover, the growth was 84.4% in test [19] and 51.6% in test [20].
Consider `Cn1c(=O)c2[nH]c(C(O)C(O)C(O)C(O)CO)nc2n(C)c1=O` (stereo not given), for which the growth is 106% in test [1]; 99.6% in test [2]; 92.6% in test [3]; 97.3% in [4]; 100% in test [5]; 93.2% in [6]. For the same compound, the growth is 104% in test [7]; 99.7% in [8]; 102% in test [9]; 100% in test [10]; 104% in test [11]; 103% in test [12]. The growth in test [13] is 107%; in test [14], 91.8%; in test [15] it was 103%; in [16] it was 106%; in test [17], 102%; in test [18] it was 106%. Besides, the growth was 105% in [19] and 103% in [20].
Consider `O=c1ccc2cc3ccccc3cc2[nH]1`, for which the growth was 109% in test [1]; 101% in test [2]; 82.2% in [3]; 104% in test [4]; 95.5% in test [5]; 105% in test [6]. In addition, the growth in [7] was 80.8%; in [8] it was 66.4%; in test [9], 102%; in test [10], 124%; in test [11], 97.5%; in [12], 28.1%. Moreover, the growth is 94.4% in test [13]; 76.4% in test [14]; 119% in [15]; 108% in [16]; 78.4% in [17]; 97.9% in test [18]. The growth is -72.7% (active) in test [19] and 87.3% in test [20].
With `O=C1c2ccccc2-c2nccc3cc(Cl)nc1c23`, the growth in [1] is 17.6%; in [2] it was 14.3%; in test [3], 65.1%; in [4], 105%; in test [5], 32.8%; in test [6] it was 8.78% (active). Moreover, the growth in test [7] was -89% (active); in test [8], 27.7%; in test [9], -22.5% (active); in test [10] it was 55.8%; in test [11] it was 22.2%; in test [12] it was -17.3% (active). Besides, the growth was -30.7% (active) in test [13]; -18.5% (active) in test [14]; 61.1% in [15]; -46.4% (active) in test [16]; 32.9% in test [17]; 90.2% in test [18]. Further, the growth in test [19] was 19.4%; in test [20], 26%.
